About 83,000 compounds went through this panel and 20% of them were active in at least one assay; those are over-represented in the sample as a whole.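 96-well plates, one dose, 48 hours. Percent growth reported; active if below 10.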 A number with no mark means an inactive call. Activity calls are given as the source filed them.
tested on: HL-60(TB) leukemia; assay: NCI-60 one-dose screen, 48 h (100 = growth as untreated, 0 = no growth, -100 = all killed); conditions: 10 µM unless noted

Question: `CCCCCCNC(=O)Oc1ccc(/C(=C(\C)c2ccccc2)c2ccc(OCCN(CC)CC)cc2)cc1` was tested. Which growth did it give?
Answer: Its growth is 9.56% (active).

Question: With `COc1cc(/C=C/C(=O)c2c(C)[n+]([O-])c3ccccc3[n+]2[O-])ccc1O` as the molecule, how does the growth read?
Answer: Its growth is 102%.

Question: Which growth does the source give for `CC(=Nc1ccc(N(C)C)cc1)c1ccccc1` here?
Answer: The growth was 26.1%.

Question: How did the growth turn out when `Cc1cc(Cl)ccc1Nc1nc(C(F)(F)F)ccc1C(=O)N/N=C/c1c(Cl)cccc1Cl` was run?
Answer: The growth was -26.8% (active).

Question: How did the growth turn out when `COc1ccc(C2OC(c3cc(-c4cc5ccccc5o4)nn3-c3ccccc3)=NN2C(C)=O)cc1` (stereo not given) was run?
Answer: Its growth is 84.3%.

Question: For `Nc1ccccc1NC(=O)c1ccc(CN2CCC/C(=C\c3ccccn3)C2=O)cc1`, which growth is on record?
Answer: The growth was -18% (active).

Question: How did the growth turn out when `CN(C)CC/C=C1\c2ccccc2Sc2ccc(Cl)cc21` was run?
Answer: The growth was 94.2%.

Question: With `COc1cccc(-c2nc3sccn3c2-c2ccnc(NCCN3CCCNS3(=O)=O)n2)c1` as the molecule, how does the growth read?
Answer: Its growth is 108%.

Question: With `Cc1c2cnccc2c(C)c2c1c1cc(C(=O)O)ccc1n2C` as the molecule, how does the growth read?
Answer: The growth was 5.27% (active).

Question: `CC1(C)c2[nH]c3ccccc3c2C[C@]2(C)[C@H]3C(=O)C=C4[C@@H]5C[C@@](C)(C(N)=O)CC[C@]5(C)CC[C@@]4(C)[C@]3(C)CC[C@@H]12` was tested. Which growth did it give?
Answer: Its growth is 59.9%.

Question: `COc1ccc(-n2c(/C=C/c3ccc(O)c(OC)c3)cc(/C=C/c3ccc(O)c(OC)c3)nc2=O)cc1` was tested. Which growth did it give?
Answer: Its growth is 33.7%.

Question: With `O=S(=O)(NCCNc1cc(-c2cn(-c3ccccc3)nc2-c2cccc(O)c2)ccn1)c1ccc(F)cc1` as the molecule, how does the growth read?
Answer: Its growth is 6.88% (active).

Question: For `Cc1cc([N+](=O)[O-])ccc1NC(=O)c1ccc2c(c1)nc(-c1ccccc1)n2C1CCCCC1`, which growth is on record?
Answer: Its growth is 64.7%.

Question: Which growth does the source give for `CC1=C([Se]CC(OC(=O)CC[Se]c2ccccc2)C(=O)NC(C)(C)C)C(=O)c2ccccc2C1=O` (stereo not given) here?
Answer: Its growth is -43.2% (active).

Question: For `OC1CSSC1Cn1cnc2c(Nc3ccc(OCc4cccc(F)c4)c(Cl)c3)ncnc21` (stereo not given), which growth is on record?
Answer: The growth was -29.3% (active).

Question: How did the growth turn out when `N=c1nc(N)ncn1-c1ccccc1` was run?
Answer: The growth was 110%.

Question: With `CCN1CC(CCN2CCOCC2)C(C(c2ccccc2)c2ccccc2)C1=O` (stereo not given) as the molecule, how does the growth read?
Answer: Its growth is 113%.

Question: `COc1ccc(-c2nc(SCCC(C)C)nc(Nc3ccc(C(=O)O)cc3)c2C#N)cc1` was tested. Which growth did it give?
Answer: Its growth is 71.6%.

Question: `N#Cc1cnn2c(-c3ccc(Cl)cc3)nc(NCCc3ccccc3)nc12` was tested. Which growth did it give?
Answer: Its growth is 85.1%.

Question: How did the growth turn out when `CCOC(=O)C(C(=O)OCC)C1CCCCC1` was run?
Answer: The growth was 105%.

Question: How did the growth turn out when `CNC(=O)c1cc(Oc2cccc3nc(NC(=O)Nc4cc(C(F)(F)F)cc(C(F)(F)F)c4)ccc23)ccn1` was run?
Answer: Its growth is 70.5%.

Question: How did the growth turn out when `COC(=O)C12C3C(=O)N(c4ccc(OC)cc4)C(=O)C3C(c3cn(-c4ccccc4)nc3C)N1[C@H](c1cn(-c3ccccc3)nc1C)[C@@H]1C(=O)N(c3ccc(OC)cc3)C(=O)[C@@H]12` (stereo not given in full) was run?
Answer: The growth was 106%.

Question: For `Cc1cc(NC(=O)c2ccc(C)c(Nc3nccc(-c4cccnc4)n3)c2)cc(-n2cnc(C)c2)c1`, which growth is on record?
Answer: Its growth is 22.8%.

Question: `CN(C)c1ccc(Nc2c3ccccc3nc3cc(NC(=O)CCN4CCCC4)ccc23)cc1` was tested. Which growth did it give?
Answer: Its growth is -57.9% (active).

Question: Which growth does the source give for `CC(C)CCSc1nc(N)nc2nc[nH]c12` here?
Answer: Its growth is 76.7%.

Question: With `CCN(CC)c1ccc(CNc2cc(C)nc3ccccc23)cc1` as the molecule, how does the growth read?
Answer: The growth was 81.1%.

Question: With `C1=NCCc2ccccc21` as the molecule, how does the growth read?
Answer: The growth was 116%.

Question: With `O=S(=O)(O)c1cnccn1` as the molecule, how does the growth read?
Answer: Its growth is 95.3%.

Question: How did the growth turn out when `CCN1C(=O)N(CC)C2C1NC(=S)N2/N=C/c1ccc(C(F)(F)F)cc1` (stereo not given) was run?
Answer: Its growth is 78.8%.

Question: `O=C1CC(c2ccc3c(c2)OCO3)Nc2cc3c(cc21)OCO3` (stereo not given) was tested. Which growth did it give?
Answer: The growth was -22.9% (active).

Question: With `C=CC(=O)Nc1cccc(-c2nc(SC)nc(Nc3cccc(OC)c3)c2C#N)c1` as the molecule, how does the growth read?
Answer: The growth was 42.2%.

Question: With `COc1ccc(/C=C(\C#N)n2nnc3cc(Cl)ccc32)cc1` as the molecule, how does the growth read?
Answer: The growth was -6.14% (active).

Question: With `C#CCOc1ccc2ncnc(NCc3cccc(NC(=O)CCl)c3)c2c1` as the molecule, how does the growth read?
Answer: Its growth is 19.5% [8.25 µM].

Question: With `CN(C)c1ccc(/C=C2/C=C(c3ccccc3)OC2=O)cc1` as the molecule, how does the growth read?
Answer: Its growth is 4.38% (active).

Question: How did the growth turn out when `CCSCC1CC(O)(c2ccccc2)C(c2ccccc2)C(c2ccc(F)cc2)O1` (stereo not given) was run?
Answer: Its growth is -12.5% (active).

Question: For `Cn1c2ccccc2c2c3c(c4c5ccccc5[nH]c4c21)C(=O)N(N)C3=O`, which growth is on record?
Answer: Its growth is 81.8%.

Question: How did the growth turn out when `COc1cc(/C=C/c2cc(/C=C/c3ccc(O)c(OC)c3)n(C(=O)c3ccccc3Br)n2)ccc1O` was run?
Answer: The growth was -23.9% (active).

Question: With `Cc1cc(C)cc(NCCC#N)c1` as the molecule, how does the growth read?
Answer: The growth was 84.9%.

Question: How did the growth turn out when `COc1ccc(-c2cc(-c3ccc(N(C)C)cc3)nc(NC(=O)c3ccncc3)n2)cc1` was run?
Answer: Its growth is 113%.

Question: With `CCOC(=O)C1=C(COCCN)NC(C)=C(C(=O)OC)C1c1ccccc1Cl` (stereo not given) as the molecule, how does the growth read?
Answer: Its growth is 95.5%.

Reference: PubChem BioAssay (NCI)
